Our source for the Potency and viability, % of control values is PubChem BioAssay (NCATS).

Where “and” joins values, the source holds several entries; their conditions need not be identical. Equal entries are not always repeated. Inconclusive results are not listed. Entries that show only a call come without a potency. Some compounds were tested as several samples or in several runs, with calls that do not always agree. Calls of active or inactive are those of the source. The call rests on the fitted dose curve; in most records, active means well fitted cell-killing curve with a large enough effect; inconclusive means small, poorly fitted or top-dose-only effect, or effect the other way; inactive means no such curve, though single readings can be large or run the other way.
Potency means the concentration at half of the fitted maximal effect.

A short description of this assay: Viability qHTS for spleen associated tyrosine kinase inhibitor (SYKi) drug resistant MV4-11 cells (AID 1963824). Further: nearly all actives have a fitted effect of over 35% in size. As to conditions: SYKi-resistant MV4-11 viability, CellTiter-Glo, 72 h; series mostly up to 45 µM. The source says:
Department of Medicine, Hematology/Oncology
University Hospital Frankfurt, Germany.
Trials have shown promising clinical activity of the selective SYK inhibitor entospletinib in patients with high expressing HOXA9/MEIS1 acute leukemias. As the development of resistance mechanisms is a common problem in the use of targeted drugs, we performed a chemical library screen to identify drug sensitivities in SYK inhibitor resistant AML cells. […] Glucocorticoids are potent immunosuppressants which work in part by inhibiting the transcription of cytokine genes.
Described herein is a viability screen to look for activity in the SYK inhibitor drug resistant cell line against four NCATS compound libraries (MIPE 5.0, NPC, NPACT, and Kinase) totaling 11372 compounds. Active hits were reacquired for confirmation and further secondary assay testing.
SEQUENCE No. (e.g., 1, 2, 3, etc.); […] (e.g., Cells, Incubation, Reagent, etc.); VALUE; DESCRIPTION.
1; Media; 2uL; white, solid-bottom Corning assay plate.
2; Compounds; 23nL; Echo acoustic dispenser.
3; Cell; 5uL; 500 cells per well.
4: Incubation; 72hr; 37 C, 5% CO2, 95% humidity.
5; Reagent; 3uL; CellTiter-Glo reagent (Promega).
6; Incubation; 10min; room temperature.
7; Detection; Luminescence; ViewLux plate reader (PerkinElmer).
NOTES (numbers refer to Sequence numbers above
1. Quantitative high-throughput screening (qHTS) of small molecule compounds was conducted on drug resistant SYKi MV4-11 cell line.
2. Twenty-three nanoliter of small molecule compounds were added to each assay plates using the Echo acoustic dispenser (Beckman Coulter).
3. Cells were seeded into the assay plates at a final density of 500 cells in 5uL of media per well using the Multidrop Combi dispenser.
4. Plates were covered with stainless steel gasketed lids and incubated for 72 hours at standard cell culture conditions.
5. Viability was assessed by adding 3uL of CellTiter-Glo detection reagent (Promega).
6. Plates were covered with gasket lids and incubated for 10 minutes at room temperature.
7. Luminescence was measured on a ViewLux plate reader (PerkinElmer).
(In general: qHTS replaces the single test concentration by a dilution series.)
As for `CC1(C)CCC[C@@]2(C)[C@H]1[C@H](O)C=C(CO)[C@]2(O)CO`, the Potency entry is “inactive”.
Take `C[C@@H]1O[C@@H](O[C@H]2[C@H](O[C@H]3[C@H](O[C@H]4CC[C@@]5(C)C(CC[C@]6(C)C5CC=C5[C@@H]7CC(C)(C)CC(=O)[C@]7(C)CC[C@]56C)[C@@]4(C)CO)O[C@H](C(=O)O)[C@@H](O)[C@@H]3O)O[C@H](CO)[C@H](O)[C@@H]2O)[C@H](O)[C@H](O)[C@H]1O` (stereo not given in full): the viability, % of control was 68.7% [at 9.25 µM] (inactive).
With `CC(C)C1NC(=O)CNC(=O)C2CCCN2C(=O)C(Cc2c[nH]c3ccccc23)NC(=O)CNC(=O)C(Cc2ccc(O)cc2)NC(=O)CNC1=O` (stereo not given), the Potency entry was “inactive”.
For the compound `CC1(C)O[C@@H]2C[C@H]3[C@@H]4CCC5=CC(=O)C=C[C@]5(C)[C@@H]4[C@@H](O)C[C@]3(C)[C@]2(C(=O)CO)O1`, the Potency entry is “inactive”.
Same read-out and setting: the value for `Cc1cc(C)cc(OCC2CNC(=O)O2)c1` (stereo not given) was “inactive”; that for `CC1(C)CC[C@]2(C(=O)O)CC[C@]3(C)C(=CCC4[C@@]5(C)CC[C@H](O[C@@H]6O[C@H](C(=O)O)[C@@H](O)[C@H](O)[C@H]6O)C(C)(CO)C5CC[C@]43C)C2C1` (stereo not given in full) was “inactive”; that for `CC(N)C1CCC(C(=O)Nc2ccncc2)CC1` (stereo not given) was “inactive”.
As to `Cc1[nH]nc2ccc(-c3cncc(OC[C@@H](N)Cc4ccccc4)c3)cc12`, the Potency was 0.116 µM (active).
On the same count and under the same terms, with `CC(=O)OC1C(O)CC2(C)C(CCC3(C)C2CC=C2C4C5(CCC(CO[C@@H]6O[C@H](CO)[C@@H](O)[C@H](O)[C@H]6O)(OC5=O)C4(C)O)C(O)CC23C)C1(C)C` (stereo not given in full) the entry was “inactive”; with `COc1ccc(-c2cc(C(O)C3CCCCN3)c3ccccc3n2)cc1` (stereo not given), 1.66 µM (active); with `COc1cc(-c2nc(N[C@H](CO)Cc3ccccc3)ccc2C(=O)NCCOc2ccccc2)cc(OC)c1OC`, 25.9 µM (active).
On to `COc1ccc(/C=C/C(=O)O[C@@H]2[C@@H](O)[C@@H](O)[C@H](O[C@H]3[C@@H]4C=CO[C@@H](O[C@@H]5O[C@H](CO)[C@@H](O)[C@H](O)[C@H]5O)[C@@H]4[C@@]4(CO)O[C@@H]34)O[C@H]2C)cc1`, for which the Potency entry is “inactive”.
For `CCN1CCN(C(=O)N[C@@H](C(=O)N[C@@H]2C(=O)N3[C@@H]2SC(C)(C)[C@H]3C(=O)O)c2ccccc2)C(=O)C1=O`, the Potency result is “inactive”.
With `O=C1NC(=O)/C(=C/c2ccc3nccc(-c4ccncc4)c3c2)S1`, the Potency is 820 nM (active) and 525 nM (active).
As to `O=c1[nH]nc(Sc2ncc([N+](=O)[O-])s2)n1-c1ccc2c(c1)OCCO2`, the Potency is 2.35 µM (active).
On the same count and under the same terms, with `COc1ccccc1C(=O)Nc1cc2c(cc1N1CCNC[C@H]1C)n(C)c(=O)n2C` the figure was 11.8 µM (active); with `CC(=O)C1=C(O)C=C2Oc3c(C(C)=O)c(O)c(C)c(O)c3[C@]2(C)C1=O`, “inactive”.
Regarding `C=C1CC[C@@H]2[C@](C)(CO)[C@H](O)CC[C@@]2(C)[C@@H]1CC(O)C1=CCOC1=O` (stereo not given in full), the Potency was 4.53 µM (active).
Turning to `Nc1ncnc2c1c(I)cn2[C@@H]1C[C@H](N)[C@@H](O)[C@H]1O`, the Potency was 6.51 µM (active).
On to `CN1CCCN(C(=O)c2cccc(-c3ccc(/C=C4\C(=O)Nc5ccc(Cl)cc54)o3)c2)CC1`, for which the Potency is 0.461 µM (active).
Same read-out and setting: the value for `C=C1C(=O)OC2C1C(O)CC1(C)C(O)CCC(C=O)C21` (stereo not given) was 16.4 µM (active); that for `C=CC(=O)Nc1ccc2ncnc(Nc3ccc(OCc4cccc(F)c4)c(Cl)c3)c2c1` was 2.31 µM (active) and 4.68 µM (active).
On the same count and under the same terms, the value for `CC[C@]1(O)C[C@H]2CN(CCc3c([nH]c4ccccc34)[C@@](C(=O)OC)(c3cc4c(cc3OC)N(C=O)[C@H]3[C@@](O)(C(=O)OC)[C@H](OC(C)=O)[C@]5(CC)C=CCN6CC[C@]43[C@@H]65)C2)C1` was 119 nM (active) and 10.5 nM (active); that for `O=C(O)CCNc1cc(N2CCc3ccccc3CC2)nc(-c2ccccn2)n1` was “inactive”; that for `CN(C)CCOc1ccc(/C(=C(/CCCl)c2ccccc2)c2ccccc2)cc1` was 13.2 µM (active).
Consider `O=C(c1ccccc1)C(O)c1ccccc1` (stereo not given), for which the Potency result is “inactive”.
On the same count and under the same terms, the value for `COc1ccc2[nH]c(S(=O)Cc3ncc(C)c(OC)c3C)nc2c1` (stereo not given) was 1.64 µM (active); that for `Cc1[nH]nc(C(F)(F)F)c1Cc1sc2c(c1C(=O)N1C[C@](C)(O)CO1)c(=O)n(C)c(=O)n2C(C)C` was “inactive”.
For the compound `O=C(O)c1ccc2c3c1cccc3c(=O)n1c3ccccc3nc21`, the Potency result was “inactive”.
Still for that read-out and setting: with `CC(C)C[C@@H]1NC(=O)[C@@H]2C[C@@]34C[C@@H]5[C@@]6(C)CCCC(C)(C)C6CC[C@@]5(C)N(c5ccccc53)[C@H]4N2C1=O` (stereo not given in full) the figure was 0.448 µM (active).
Consider `Nc1ncnc2c1ncn2Cc1c(F)cccc1Cl`, for which the Potency entry is “inactive”.
The same measure, in the same setting: the value for `CC(=O)OC[C@H]1O[C@@](COC(C)=O)(O[C@H]2O[C@H](COC(C)=O)[C@@H](OC(C)=O)[C@H](OC(C)=O)[C@H]2OC(C)=O)[C@@H](OC(C)=O)[C@@H]1OC(C)=O` was “inactive”; that for `CC1(C)C2CC[C@@]34CC(CC[C@H]3[C@]2(C)CC[C@@H]1O[C@@H]1O[C@H](CO)[C@@H](O)[C@H](O)[C@H]1O)[C@](C)(O)C4` (stereo not given in full) was “inactive”.
On to `CC(O)CCC1C(CO[C@@H]2O[C@H](CO)[C@@H](O)[C@H](O)[C@H]2O)CC(O)CC1(C)C` (stereo not given in full), for which the Potency result was “inactive”.
Still for that read-out and setting: with `C[C@@H]1C[C@@H](O)[C@@]23CO[C@@H](O)[C@@H]2CCC[C@@H]3[C@@]12C[C@@H](c1ccoc1)OC2=O` the entry was “inactive”; with `O=c1c(O)c(-c2ccc(O)c(O)c2)oc2cc(O)cc(O)c12`, “inactive and 16.4 µM (active)”.
As for `OC[C@H]1O[C@@H](n2cnc3c(=S)nc[nH]c32)[C@H](O)[C@@H]1O`, the Potency was 1.19 µM (active).
Take `Oc1ccccc1C=NCc1ccccc1`: the Potency entry was “inactive”.
Take `O=C(O)Cc1cn([C@@H]2O[C@H](CO)[C@@H](O)[C@H](O)[C@H]2O[C@@H]2O[C@H](CO)[C@@H](O)[C@H](O)[C@H]2O)c2ccccc12`: the Potency result is “inactive”.
Same read-out and setting: the value for `COc1ccc(C[C@H]2COC(=O)[C@@H]2Cc2ccc(O[C@@H]3O[C@H](CO)[C@@H](O)[C@H](O)[C@H]3O)c(OC)c2)cc1OC` was 1.42 µM (active).
